# Results: PubChem BioAssay AID1733 (National Center for Advancing Translational Sciences (NCATS), 2009)
# Several values for one entry are separate records, joined by “and”; a condition that tells them apart may be missing. Equal values may be shown once. Inconclusive results are not listed. Unmarked numbers belong to inactive results. Activity calls are given as the source filed them. Calls follow the shape of the dose curve; as a rule, active = well fitted inhibition curve with a large enough effect; inconclusive = small, poorly fitted or top-dose-only effect; inactive = flat fitted curve, though single readings scatter.
# Target: Luciferin 4-monooxygenase (Photinus pyralis) (UniProt P08659)
# Test: Counterscreen Assay for Enhancers of SMN2 Splice Variant Expression: Interaction with Luciferase Reporter
# Details: purified firefly luciferase, luminescence, 5 min; series mostly up to 40.3 µM
# Description: NIH Chemical Genomics Center [NCGC] NIH Molecular Libraries Probe Production centers Network [MLPCN] MLPCN Grant: R03 MH084179-01 Assay Submitter (PI): Elliot Androphy NCGC Assay Overview: Spinal muscular atrophy (SMA) is caused by insufficient levels of the survival motor neuron protein SMN. The SMN locus on chromosome 5q13 contains two inverted copies of SMN called SMN1 and SMN2 which are 99% identical at the amino acid level. SMN1 is a fully functional protein and SMN2 skips exon 7 90% of the time. Skipping of exon 7 produces non-functional protein product. 10% of the SMN2 protein includes exon 7 and is fully functional. In the SMA disease state, mutations in the SMN1 locus are the cause of the disease state. Because only 10% of SMN2 is of the fully functional form, it is not sufficient to overcome the deficiency produced by the loss of the SMN1 product. A therapy that either increases the amount of SMN2 product made increases the inclusion of exon 7 has been proposed for the treatment of SMA. We have designed an assay to identify small molecules that can increase the amount of functional SMN2 product by appending a luciferase reporter gene after the native SMN2 gene, such that inclusion of exon 7 in the expressed product places the luciferase sequence in frame, thus generating functional luciferase enzyme. One potential source of false positives in the primary screening assay is stabilization of the reporter luciferase via direct binding. This assay attempts to identify such compounds by screening directly for luciferase activity in the absence of the cellular system.
# NCGC Assay Protocol Summary: The primary screen utilizes a luciferase reporter gene assay, combining the promoter and splicing based cassettes in tandem with the major portion of the native SMN1 cDNA, and then transfected into HEK293 cells. Compounds that modulate luciferase signal presumably modulate expression of […]. In this assay, we utilize purified firefly luciferase in lieu of a cellular reporter to identify compounds interacting directly with luciferase in the primary screen. Sequence, Parameter, Value, Description (1) Reagent, 2.5 uL, Enzyme in buffer (note A) (2) Compound, 23 nL, From stock solutions (3) Time, 5 minutes, Room temp (4) Reagent#2.5 ul, Luciferase detection reagent (note B) (5) Detector, 1 sec integrate, Luminescent read on Viewlux (note C) Sigma enzyme (1 mg) considered to be MW 61,000 diluted in 357 ul assay buffer to 50 uM stock. A - Enzyme and buffer consists of 50 mM Tris-acetate pH 7.6, 10 mM Mg acetate 0.05% BSA, 0.01% Tween and 5 nM firefly luciferase B - Detection reagent = britelite plus diluted 1:10 in PBS C - Viewlux settings were 1 second integration medium sensitivity Keywords: Spinal muscular atrophy, SMA, SMN2, high throughput screening, MLSMR, MLPCN, NIH Roadmap, qHTS and NCGC
# Luciferin 4-monooxygenase (Photinus pyralis), sequence (P08659 whole entry, looked up, canonical isoform): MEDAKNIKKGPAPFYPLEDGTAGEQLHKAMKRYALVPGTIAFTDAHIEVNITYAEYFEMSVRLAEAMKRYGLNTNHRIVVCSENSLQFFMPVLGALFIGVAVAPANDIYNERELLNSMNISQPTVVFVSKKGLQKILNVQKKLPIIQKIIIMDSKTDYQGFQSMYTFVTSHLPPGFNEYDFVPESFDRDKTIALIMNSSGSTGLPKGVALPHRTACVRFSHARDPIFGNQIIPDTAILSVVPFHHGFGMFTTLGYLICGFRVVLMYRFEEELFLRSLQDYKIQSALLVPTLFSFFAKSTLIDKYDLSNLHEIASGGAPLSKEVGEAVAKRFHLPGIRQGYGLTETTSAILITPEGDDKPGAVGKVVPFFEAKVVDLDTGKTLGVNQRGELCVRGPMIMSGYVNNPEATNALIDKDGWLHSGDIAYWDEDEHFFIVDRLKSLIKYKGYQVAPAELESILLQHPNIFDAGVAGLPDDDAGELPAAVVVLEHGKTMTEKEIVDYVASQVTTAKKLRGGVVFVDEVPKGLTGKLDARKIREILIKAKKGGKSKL
SMILES,"activity change, negative = inhibition",Potency
CCOC(=O)c1c(-c2cccc(C)c2)csc1NC(=O)c1c(-c2ccccc2)noc1C,-9.91% [at 48.7 pM],
NC(=O)N1c2ccccc2C=Cc2ccccc21,,inactive
O=C(NCCCNCCCNC(=O)c1ccccn1)c1ccccn1,-6.78% [at 48.7 pM],
OCCCNc1nc(-c2ccc(Cl)cc2)nnc1-c1ccc(Br)cc1,,inactive
Nn1c(SCC(=O)NCCC2=CCCCC2)nnc1C1CCCCC1,2.17% [at 48.7 pM],
Clc1ccc(-c2nnc(-c3ccccc3)nc2-c2c[nH]c3ccccc23)cc1,,inactive
COCCCN1C(=O)C(=O)/C(=C(/O)c2ccc3c(c2)CC(C)O3)C1c1cccnc1 (stereo not given),4.07% [at 48.7 pM],
Brc1ccc(-c2nnc(-c3ccccc3)c(N3CCSCC3)n2)cc1,,10 µM (active)
O=c1[nH]c(=O)n(C2CCCO2)cc1Br (stereo not given),,inactive
O=C(Nc1ccc([N+](=O)[O-])cc1Cl)c1cc(Cl)ccc1O,,0.794 µM (active)
c1ccc(-c2nnc(-c3ccccc3)c(-c3c[nH]c4ccccc34)n2)cc1,,inactive
CCCCOC(C)n1cc(F)c(=O)[nH]c1=O (stereo not given),,inactive
O=C(Cc1c(F)cccc1Cl)N1CCN(C(=O)c2ccco2)CC1,-0.165% [at 48.7 pM],
N#C/C(=C\Nc1ccccc1SC(F)(F)F)c1nc(-c2ccc(Cl)cc2)cs1,19.5% [at 48.7 pM],
FC(F)(F)c1cccc(Oc2nc(-c3ccccc3)nnc2C(F)(F)F)c1,,8.91 µM (active)
COc1ccc(OC)c(-c2csc(N3CCC(c4ccccc4)CC3)n2)c1,,inactive
O=[N+]([O-])c1ccc(-c2nnc(-c3ccccc3)c(NCCCO)n2)cc1,,11.2 µM (active)
COc1nc(-c2ccc(Cl)cc2)nnc1C,,inactive
CCCSc1nnc2c(n1)OC(c1sccc1C)Nc1ccccc1-2 (stereo not given),,14.1 µM (active)
O=C(Nc1cccnc1)/C(N=Nc1c(Cl)cccc1Cl)=C(\O)c1ccccc1,-9.05% [at 48.7 pM],

SMILES,"activity change, negative = inhibition",Potency
COc1ccc(-c2csc(N3CCC(C(N)=O)(N4CCCCC4)CC3)n2)cc1,,inactive
Cc1ccc(-c2nnc(-c3ccccc3)c(-c3ccccc3)n2)cc1,,inactive
CN(C)CCCN(C(=O)c1cccs1)c1nc(-c2ccccc2)cs1,,inactive
Cc1ccc(-c2csc(NC(=O)C3CCN(S(=O)(=O)c4cccs4)CC3)n2)cc1,,8.91 µM (active)
Fc1ccc(Oc2nc(-c3ccccc3)nnc2C(F)(F)F)cc1,,11.2 µM (active)
O=C(NCc1cccs1)C(=O)NCC1OCCCN1S(=O)(=O)c1ccccc1 (stereo not given),14.3% [at 48.7 pM],
COc1ccc(CNC(=O)c2ccc(C(C)C)cc2)cc1,39.8% [at 48.7 pM],
CC(C)Nc1nc(-c2ccccc2)nnc1-c1ccccc1,,inactive
Cc1ccc(-c2nnc(-c3ccccc3)c(N3CCOCC3)n2)cc1,,inactive
FC(F)(F)c1cccc(-c2nnc(-c3ccccc3)c(N3CCOCC3)n2)c1,,inactive
COc1cccc(NC(=O)CSc2nc3ccccc3nc2N2CCOCC2)c1,,inactive
CCC1=Nc2ccccc2-c2nnc(SC)nc2O1,,inactive
CCC(=O)n1nc(NCc2ccccc2OC)nc1NCc1ccccc1OC,-6.75% [at 48.7 pM],
NC(=O)C1(N2CCCCC2)CCN(c2nc(-c3ccc(Br)cc3)cs2)CC1,,inactive
Cc1ccc(C(=O)Cn2c3c(sc2=N)CCCC3)cc1,,126 nM (active) and 100 nM (active)
CC(/C=C/C(=O)NO)=C\[C@@H](C)C(=O)c1ccc(N(C)C)cc1,,inactive
O=C(NCCc1cn2ccsc2n1)c1cccs1,-9.66% [at 48.7 pM],
OCCCNc1nc(-c2ccc(Cl)cc2)nnc1-c1ccccc1,,inactive
FC(F)C(F)(F)C1=CC(c2cccs2)=NCCN1,-4.71% [at 48.7 pM],
CCOc1c(Cl)cc(C(=O)Nc2ccccc2C(=O)O)cc1Cl,,3.98 µM (active)
